Bioassay records deposited in PubChem by several laboratories.
PriA SSB inh: inhibitors of Klebsiella pneumoniae PriA binding to SSB C-terminal tail; inhibition, % at 33 µM; hit rate 0.6% among 430,000; AlphaScreen SSBct-PriA binding, biotinylated peptide; in the data active = inhibition mostly above about 37%, no sharp cut-off; inactive = mostly below about 20%;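 note: plate controls were negative control peptide for no effect and reference peptide for full effect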
Rv3671c inh: Rv3671c (M. tuberculosis) protease inhibition; P9WHR9; inhibition, % at 5.96 µM; hit rate 0.048% among 320,000; AID 2606; in the data active = inhibition above about 38%;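 note: extracellular domain of Rv3671c used as enzyme; 0% = enzyme with DMSO and 100% = no enzyme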
GDH-TPI inh: counter-screen for M. tuberculosis FBA inhibitors: GDH-TPI coupled enzymes. AID 588335. inhibition, % at 4.8 µM. hit rate 1.2% among 360,000. GDH-TPI coupled enzyme counterscreen, NADH absorbance; in the data active = inhibition above about 30%;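 note: 0% = DMSO wells and 100% = wells lacking the enzyme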
Mtb UGM inh: inhibitors of M. tuberculosis UDP-galactopyranose mutase; P9WIQ1; purified UGM, fluorescence polarization probe displacement; inhibition, % at 10 µM; hit rate 0.06% among 320,000; AID 504406; in the data active = inhibition above about 10%, passing the limit was not always enough
Mtb bLac sens: beta-lactam sensitization of Mtb H37Rv | M. tuberculosis H37Rv growth with meropenem, percent inhibition | hit rate 0.27% among 330,000 | AID 434955 | inhibition, % at 25 µM; call rule not given here;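 note: growth measured after seven days incubation then overnight dye step; 0% = bacteria only wells and 100% = bacteria with antibiotic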
FBA Mtb inh: inhibitors of M. tuberculosis fructose-bisphosphate aldolase | purified M. tuberculosis FBA, fluorescence read-out | inhibition, % at 1 µM | AID 588726 | P9WQA3 | hit rate 2.3% among 360,000; in the data active = inhibition above about 27%;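 note: 0% = vehicle and 100% = reference inhibitor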
Target sequence (P9WQA3 whole entry, looked up): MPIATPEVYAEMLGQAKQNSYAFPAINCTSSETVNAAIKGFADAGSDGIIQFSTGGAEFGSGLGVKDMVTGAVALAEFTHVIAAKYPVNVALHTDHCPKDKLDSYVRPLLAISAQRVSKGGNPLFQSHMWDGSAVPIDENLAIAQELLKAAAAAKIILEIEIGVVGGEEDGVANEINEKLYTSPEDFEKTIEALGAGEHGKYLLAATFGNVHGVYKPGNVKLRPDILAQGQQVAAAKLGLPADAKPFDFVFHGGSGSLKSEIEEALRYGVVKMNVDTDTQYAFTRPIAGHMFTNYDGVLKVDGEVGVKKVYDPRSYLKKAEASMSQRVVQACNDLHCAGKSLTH
* marks the source's active call; other numbers are inactive results; i = inactive; . = no result given; + = active, no number; ! = repeats disagree. The list is not random: actives were taken first. Their share in the collection is about 3.2%.

SMILES | PriA SSB inh | Rv3671c inh | GDH-TPI inh | Mtb UGM inh | Mtb bLac sens | FBA Mtb inh
NNC(=O)/C(=C\c1ccco1)NC(=O)c1ccco1 | -1 | -10 | 35* | 0 | -1 | -1
O=C(O)c1ccc(/C=N/Nc2ncc(C(F)(F)F)cc2Cl)cc1 | i | 1 | 37* | -2 | 36 | -1
CCCN1CCCc2cc(CCNC(=O)C(=O)Nc3cc(C)ccc3C)ccc21 | 29 | . | . | . | . | .
COCCn1cc(NC(=O)Nc2ccccc2SC)c2ccccc21 | 34 | . | . | . | . | .
COc1ccc(/C=C2\SC(=O)N(CCNC(=O)CCS(=O)(=O)c3ccc(C)cc3)C2=O)cc1 | -1 | -8 | 33* | 3 | 2 | 3
COc1ccc(C(=O)Nc2cc(C)nn2-c2nc3c(cnn3-c3ccc(C)c(C)c3)c(=O)[nH]2)cc1OC | 91* | . | . | . | . | .
O=C(c1cc2ccccc2[nH]1)N1CCC(c2nnc(C3CC3)o2)CC1 | 7 | . | . | . | . | .
O=S(=O)(c1ccccc1)c1nc(-c2ccco2)oc1Nc1ccccc1 | 0 | -8 | 11 | -1 | -8 | 5
CCCCNC(=S)N/N=C/c1cccc(OCC)c1O | . | 1 | 33* | 0 | 96 | 1
Cc1cc(C)c(C(=O)/C=C/c2ccc(C(C)C)cc2)c(=O)[nH]1 | 3 | 0 | 42* | -1 | . | -1
COc1ccc(C=NNC(=O)c2ccc(=O)n(C)c2)cc1OC | 12 | . | . | . | . | .
CC1(C)Cc2c(c(N3CCOCC3)nc3sc(C(N)=O)c(N)c23)CO1 | 1 | 4 | 32* | -2 | 0 | 19
COc1ccc(CNC(=O)N2CCC(S(C)(=O)=O)CC2)cc1 | -12 | . | . | . | . | .
O=C(Cc1cccs1)N1CC(S(=O)(=O)Cc2ccco2)C1 | 8 | . | . | . | . | .
O=C(CC(CC(=O)NCc1ccccc1)c1ccc(Br)cc1)NCc1ccccc1 | -7 | . | . | . | . | .
COC(=O)C1=CNC=C(C(=O)OC)C1c1cccc(OC)c1 | -9 | 6 | 4 | 1 | -10 | 195*
CCOc1cc2[nH]c(=O)n(Cc3ccc(C(=O)NCCOC)cc3)c(=O)c2cc1OCC | 104* | -2 | 16 | . | -5 | 9
Cc1ccc(C=NN2CCOCC2)s1 | -6 | . | . | . | . | .
O=C(Cc1cc(=O)[nH]c(SCc2cccc(Cl)c2)n1)NCCC1=CCCCC1 | 40* | . | . | . | . | .
O=C(Cn1c(-c2ccc(F)cc2)nc2c(c1=O)CCN(Cc1ccccc1)C2)NCc1cccs1 | -3 | . | . | . | . | .
CCN1C(=O)Cc2cc(NS(=O)(=O)c3ccc(OC)cc3C)ccc21 | 10 | . | . | . | . | .
Cc1ccc(-c2csc(/C(C#N)=C/c3cccc(Cl)c3)n2)c(C)c1 | -12 | . | . | . | . | .
Clc1ccccc1-c1ccc(/C=N/n2cnnc2)o1 | . | -6 | 55* | -1 | 6 | 1
Oc1ccc(/C=N\Nc2nncc(-c3ccccc3)n2)cc1 | . | 7 | 40* | 0 | 58 | -2
CCCOC(=O)c1c(NC(=O)C2C3C=CC(C3)C2C(=O)O)sc2c1CCC(C)C2 (stereo not given) | 4 | 1 | -5 | 2 | 7 | 11
SMILES | PriA SSB inh | Rv3671c inh | GDH-TPI inh | Mtb UGM inh | Mtb bLac sens | FBA Mtb inh
O=C(Nc1cnn(CC2CCOCC2)c1)c1cnn(-c2ccccc2)n1 | 2 | . | . | . | . | .
Cc1ccc(CN2CCSc3ccc(C(=O)NC4CCN(Cc5ccccc5)CC4)cc32)cc1 | 4 | -10 | 9 | -1 | 90 | 10
COc1cc(C)ccc1OCCCOc1ccccc1Cl | -31 | 9 | 8 | -2 | 27 | -2
COC(=O)Cn1cc(C=C2C(=O)N(C)C(=O)N(C)C2=O)c2ccccc21 | -11 | -12 | . | 14* | 0 | .
Cc1ccc(C=NNc2nc(Cl)c(Cl)cc2Cl)s1 | -1 | . | . | . | . | .
CC[n+]1c(/C=C/Nc2ccccc2)oc2ccccc21 | -1 | 7 | 28 | -1 | 10 | 4
Nc1cc2cccnc2c2ncccc12 | 152* | . | . | . | . | .
CCN(CC)c1ccc(C=Nc2ccc(C)cc2)c(O)c1 | -24 | -1 | 45* | 0 | 56 | -2
Cc1noc(C)c1Cn1c(N2CCN(c3ccccc3)CC2)nc2ccccc2c1=O | -18 | . | . | . | . | .
Cc1ccccc1OCC(=O)OCC(=O)c1ccc(OC(=O)c2ccccc2)cc1 | 67* | 3 | 19 | 3 | 94 | 4
O=C(O)c1cccc(Cn2c(Cl)c(/C=N/NC(=O)c3ccco3)sc2=O)c1 | . | -5 | 47* | 0 | -10 | -2
CSc1ccc(/C=C2\CCn3c2nc2cc(C(=O)O)ccc2c3=O)cc1 | 6 | -11 | 63* | 2 | 2 | 7
CCn1c(SCC(=O)NCCc2ccccc2)nc2sc3c(c2c1=O)CCN(C)C3 | -8 | -2 | 35* | 2 | -4 | 17
Cc1ccccc1N/N=C/c1sc(=O)n(Cc2cccc(C(=O)O)c2)c1Cl | i | -4 | 39* | -4 | 21 | -2
Cc1cc(O)c(NC(=S)NC(=O)c2ccc(-c3ccc(Cl)cc3)o2)cc1C | -6 | -3 | 37* | 3 | -5 | 6
Cc1cc(C)c(C)c(S(=O)(=O)N2C(=S)NC(=O)C2Cc2ccccc2)c1C (stereo not given) | 28 | . | . | . | . | .
CC1CN(c2oc(Cc3cccc4ccccc34)nc2C#N)CC(C)O1 (stereo not given) | 52* | 1 | -11 | 0 | 15 | -1
CCS(=O)(=O)c1nc(S(=O)(=O)c2ccc(C)cc2)c(N2CCCC2)s1 | 8 | 7 | 34* | 3 | -5 | 0
CCCCCCCCn1c(NS(=O)(=O)c2ccccc2)c(S(=O)(=O)c2ccccc2)c2nc3ccccc3nc21 | 60* | . | . | . | . | .
COc1ccc(-c2c(C)c3cc(O)ccc3oc2=O)cc1OC | -23 | -25 | 13 | 3 | 4 | 1
Cc1ccc2cc(C3C(C#N)=C(N)Oc4c3ccc3cccnc43)c(=O)[nH]c2c1 (stereo not given) | 79* | 9 | 35* | -2 | 2 | 4
O=C(COc1ccccc1)Nc1ccc2c(c1)N(C(=O)c1cccs1)CCC2 | -6 | . | . | . | . | .
c1ccc(CNCCC(Cc2ccccc2)c2ccco2)cc1 (stereo not given) | -2 | 10 | -7 | 0 | 4 | 4
O=c1oc2ccccc2n1Cc1cccc(F)c1 | -3 | -3 | -1 | 0 | -10 | 1
O=C(CSc1ncccn1)NN=Cc1ccc(OC2CSC2)cc1 | 7 | . | . | . | . | .
SMILES | PriA SSB inh | Rv3671c inh | GDH-TPI inh | Mtb UGM inh | Mtb bLac sens | FBA Mtb inh
Oc1[nH]c2ccccc2c1N=NC(=S)N1CCOCC1 | 59* | -16 | 19 | 2 | 96 | -22
COc1ccc(-c2[nH]c(-c3ccccc3)nc2SCC(=O)NC2CCCC2)cc1 | 22 | -2 | 6 | -3 | 73 | 19
Cc1c(Cl)c(=O)oc2cc(OCC(=O)N3CCCC(C)C3)ccc12 (stereo not given) | 0 | 10 | 17 | -3 | -8 | +
Cc1ccc(/C=C(\C#N)C(=O)NC(C)C)o1 | -4 | 7 | 65* | 1 | -7 | 1
CCCCCNc1nc2ccccc2nc1NS(=O)(=O)c1cccs1 | -3 | 1 | 31* | -5 | -15 | 2
O=C1/C(=C/c2cccnc2)CC/C1=C\c1cccnc1 | -4 | -5 | 54* | -2 | -1 | -4
COc1ncccc1C(=O)NCc1sc(-c2ccccc2Cl)nc1C | -10 | . | . | . | . | .
O=C(COc1ccccc1C(=O)N/N=C\c1ccc(O)c(O)c1)N/N=C/c1ccc(O)c(O)c1 | . | -4 | 56* | -2 | 18 | 1
